Assay results taken from publication PMC4336329 (PLoS ONE, 2015).
The whole screen tested about 310,000 compounds, of which about 2,200 (0.71%) showed an effect of 50% or more. The effect is printed as a negative number. This excerpt belongs to a sample that is enriched for strong results.

target: human ether-à-go-go-related gene (hERG) potassium channel (human, UniProt Q12809); experiment: primary screen, population patch clamp on CHO cells stably expressing hERG; higher = less effect of the substance
Sequence (Q12809 whole entry, looked up): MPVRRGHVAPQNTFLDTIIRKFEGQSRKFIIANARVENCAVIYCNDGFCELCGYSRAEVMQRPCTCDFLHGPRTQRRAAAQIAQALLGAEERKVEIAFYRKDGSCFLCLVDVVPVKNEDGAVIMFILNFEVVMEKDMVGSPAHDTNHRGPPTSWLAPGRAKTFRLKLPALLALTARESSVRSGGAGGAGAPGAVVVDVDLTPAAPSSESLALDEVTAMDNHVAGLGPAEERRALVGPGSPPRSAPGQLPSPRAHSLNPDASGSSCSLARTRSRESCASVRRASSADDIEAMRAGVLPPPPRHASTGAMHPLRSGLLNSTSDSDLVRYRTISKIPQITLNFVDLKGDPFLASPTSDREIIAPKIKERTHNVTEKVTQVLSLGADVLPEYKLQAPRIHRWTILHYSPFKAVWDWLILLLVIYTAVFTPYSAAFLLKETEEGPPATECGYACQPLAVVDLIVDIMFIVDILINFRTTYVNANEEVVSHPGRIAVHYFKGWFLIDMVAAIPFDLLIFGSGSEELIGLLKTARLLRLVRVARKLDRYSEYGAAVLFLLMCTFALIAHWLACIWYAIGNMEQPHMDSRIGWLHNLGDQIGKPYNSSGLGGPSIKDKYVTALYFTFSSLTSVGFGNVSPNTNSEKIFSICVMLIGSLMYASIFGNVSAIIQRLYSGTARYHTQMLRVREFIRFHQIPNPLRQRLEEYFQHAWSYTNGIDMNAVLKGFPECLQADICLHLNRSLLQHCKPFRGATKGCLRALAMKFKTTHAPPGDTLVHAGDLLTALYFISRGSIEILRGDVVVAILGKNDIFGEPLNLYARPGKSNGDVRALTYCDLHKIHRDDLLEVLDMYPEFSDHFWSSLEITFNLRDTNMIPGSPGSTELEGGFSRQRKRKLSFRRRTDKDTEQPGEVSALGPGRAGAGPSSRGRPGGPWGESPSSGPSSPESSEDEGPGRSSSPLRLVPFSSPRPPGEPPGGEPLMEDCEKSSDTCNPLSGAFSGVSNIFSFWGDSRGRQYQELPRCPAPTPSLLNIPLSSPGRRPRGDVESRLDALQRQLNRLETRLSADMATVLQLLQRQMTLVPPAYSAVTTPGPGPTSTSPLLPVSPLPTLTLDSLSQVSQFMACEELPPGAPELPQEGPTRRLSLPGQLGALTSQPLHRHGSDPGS

| Compound | hERG current change (%, negative = inhibition) at 1uM |
| --- | --- |
| Cc1cccc2c1-c1sc(C(=O)NCCCN3CCC(C)CC3)cc1CO2 | -5.27% |
| O=C(c1ccc(F)cc1)C1CCN(Cc2cn[nH]c2-c2ccc(F)cc2)CC1 | -78.9% |
| Cc1nc2cc(NC(=O)NCc3ccccc3)ccc2o1 | 16.2% |
| COc1ccc(C(=O)NC2CC2)cc1OC1CCN(Cc2ccc(F)c(F)c2)CC1 | -70.2% |
| OCc1ncccc1O | 8.62% |
| O=C(NC(Cc1c[nH]c2ccccc12)C(=O)N1CCOCC1)c1cccs1 (centres unmarked) | 11.2% |
| Cc1cc(N2CCCC2)ccc1NC(=O)CN1C(=O)NC(C)(c2ccccc2)C1=O (centres unmarked) | 16% |
| Cc1ccc(C)c(COc2coc(CN3CCN(C(=O)c4ccco4)CC3)cc2=O)c1 | -95.9% |
| N=c1c(C(=O)NC2CCCC2)cc2c(=O)n3ccccc3nc2n1CCN1CCOCC1 | -94.2% |
| COc1ccc(/C=C(\NC(=O)c2ccccc2)C(=O)N2CCN(C)CC2)cc1 | -75.2% |
| COc1ccc(CCNC(=O)c2c(O)c3cccc4c3n(c2=O)CC4)cc1OC | -6.66% |
| CCCCc1nnc(NC(=O)COC)s1 | 16.3% |
| Cc1c(NC(=S)N2CCN(c3cccc(Cl)c3)CC2)c(=O)n(-c2ccccc2)n1C | 9.46% |
| CCCCNC(=O)C1CCN(C/C(C)=C/c2ccccc2)CC1.O=C(O)C(=O)O | -33.9% |
| O=C(O)c1cccc(O)c1O | 8.42% |
| O=C(NC(CC(=O)N1CCN(c2ccccc2)CC1)c1ccccc1)c1ccccc1Cl (centres unmarked) | -19.6% |
| CN(C)CCNc1nc2c(c(=O)[nH]c(=O)n2C)n1CC(O)COc1ccc(Cl)cc1 (centres unmarked) | 5.04% |
| O=c1cc(O)c2c(=O)n(C3CCCCC3)c3ccccc3c2o1 | 10.4% |
| Cc1cccc2cc(C#N)c(NCCNC(=S)NCCCN3CCOCC3)nc12 | 4.84% |
| COc1ccc(Cc2noc(CN3CCCN(C4Cc5ccccc5C4)CC3)n2)cc1OC | -44.4% |
| CCOc1cc(C(=O)NC(C)c2ccncc2)cc(OCC)c1OCC (centres unmarked) | -1.97% |
| COc1ccccc1C(=O)C1CCCN(Cc2cccc3nccnc23)C1 (centres unmarked) | -45% |
| Cn1c(CCN2CCCCC2)nc2cc(NC(=O)COc3ccccc3)ccc21 | -51.9% |
| CCOC(=O)c1cc(S(=O)(=O)N2CCN(Cc3ccccc3)CC2)cn1C | 7.46% |

| Compound | hERG current change (%, negative = inhibition) at 1uM |
| --- | --- |
| NC(=O)Cn1cnc2nc3n(c2c1=O)CCC3 | -2.24% |
| Cc1ccc(C2=NN=C(NC(=O)CSc3nnc4c5ccccc5n(C)c4n3)SC2)cc1 | 8.27% |
| CCOCCCNC(=S)Nc1ccc2nc(N3CCCC3)cc(C)c2c1 | -74.8% |
| COc1ccccc1NC(=O)COC(=O)/C=C/c1ccc2c(c1)OCO2 | 9.01% |
| CN(C)CCCNC(=O)/C(=C\c1ccc(-c2cccc([N+](=O)[O-])c2)o1)NC(=O)c1ccccc1 | -77.9% |
| CCOc1ccccc1NC(=O)C(OC(=O)c1ccccc1O)c1ccccc1 (centres unmarked) | -2.03% |
| COc1cccc(CN2CC(C(=O)NCCCCc3ccccn3)CCC2=O)c1 (centres unmarked) | 7.17% |
| CCOC(=O)c1ccc(NC(=O)CNC(=O)c2ccccc2)cc1 | 7.06% |
| NS(=O)(=O)c1ccc(CCNC(=O)CN2CCN(Cc3cccc4ccccc34)CC2)cc1 | 8.33% |
| COc1ccccc1C(=O)Nc1ccnn1C1CCN(C(C)CSC)CC1 (centres unmarked) | -10.6% |
| Cc1cc(C(=O)CN2C(=O)c3ccccc3C2=O)c(C)n1Cc1cccs1 | 9.88% |
| Cc1csc(N2CCCC2c2nc3cc(C(F)(F)F)ccc3n2CCOCCO)n1 (centres unmarked) | -62.8% |
| COc1ccc(CCN2CCCC(CN(C)C(=O)c3ccoc3)C2)cc1 (centres unmarked) | -32.6% |
| CCCn1c(N2CCN(CC(=O)Nc3ccc4c(c3)OCCO4)CC2)nc2ccccc21.Cl | -29.2% |
| CCN1CCN(c2ccc(S(=O)(=O)N3CCCCC3)cc2NC(=O)c2ccc(F)cc2)CC1 | -16.7% |
| Oc1c(Cl)cc(Cl)cc1C=Nc1ccc2c(c1)OCCO2 | 16% |
| Nc1c(-c2ccccc2)nc(Cl)nc1-c1ccccc1 | 13.2% |
| CC(=O)c1cccc(CN2CCC(CO)(CCOc3ccccc3)CC2)c1 | -3.07% |
| Cc1occc1C(=O)NC1CCCN(Cc2ccc(CC(C)C)cc2)C1 (centres unmarked) | 6.64% |
| O=C(/C=C/c1ccc(F)cc1)NCCNC(=O)/C=C/c1ccc(F)cc1 | 16.8% |
| Cc1nn(C)c(Cl)c1CN1CCC(CO)(CCOc2ccccc2)CC1 | -12.9% |
| COc1cc(OC)c(NC(=S)NCc2ccc(F)cc2)cc1Cl | 8.5% |
| CC(C)(C)c1ccc(C(=O)O/N=C(\N)c2ccccn2)cc1 | 13.9% |
